Experimental findings from PubChem BioAssay (NCATS) are described below.

Test [1] has as its target Estrogen receptor (Homo sapiens) (UniProt P03372). Kind of test: qHTS assay for small molecule agonists of estrogen receptor alpha signaling (AID 588514). Also: nearly all actives have a fitted effect of over 70% in size. Also: potency is read from the fitted curve at half-maximal effect.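 As to activation: 0% = vehicle only and 100% = reference agonist.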 Conditions: ER-alpha-UAS-bla HEK293, beta-lactamase ratio, 18 h; series mostly up to 76.8 µM. The method, boiled down: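 EC50 and efficacy came from Hill fits of beta-lactamase reporter signal (CCF4 dye, 2 h at room temperature) scaled between DMSO and 20 nM 17-beta-estradiol. Agonist mode: HEK293 ER-alpha-UAS-bla cells in charcoal/dextran-stripped serum medium, 18 h compound exposure at 37 C.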
For orientation: qHTS replaces the single test concentration by a dilution series.

The target of test [2] is Glucocorticoid receptor (Homo sapiens) (UniProt P04150). As to the kind of experiment: qHTS assay for small molecule agonists of glucocorticoid receptor signaling (AID 588532; active = well fitted curve in the direction sought with a large enough effect in the signal ratio, with a control signal flat; inconclusive = small, poorly fitted or top-dose-only effect, or a change in a side signal; inactive = no such curve, though single readings can be large or run the other way; the % refers to the signal ratio;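 also: 100% = dexamethasone at 0.1 µM and 0% = DMSO only wells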). Conditions: HeLa MMTV-bla, beta-lactamase ratio, agonist, 18 h; stronger effect = higher value; percent of dexamethasone control, DMSO zero. The method, boiled down: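 HeLa GRE-bla reporter cells; 18 h compound exposure at 37 C; 2 h CCF4 loading at room temperature; fluorescence at 460 and 530 nm; EC50 by Hill equation.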
Sequence of Glucocorticoid receptor (Homo sapiens) (P04150 whole entry, looked up): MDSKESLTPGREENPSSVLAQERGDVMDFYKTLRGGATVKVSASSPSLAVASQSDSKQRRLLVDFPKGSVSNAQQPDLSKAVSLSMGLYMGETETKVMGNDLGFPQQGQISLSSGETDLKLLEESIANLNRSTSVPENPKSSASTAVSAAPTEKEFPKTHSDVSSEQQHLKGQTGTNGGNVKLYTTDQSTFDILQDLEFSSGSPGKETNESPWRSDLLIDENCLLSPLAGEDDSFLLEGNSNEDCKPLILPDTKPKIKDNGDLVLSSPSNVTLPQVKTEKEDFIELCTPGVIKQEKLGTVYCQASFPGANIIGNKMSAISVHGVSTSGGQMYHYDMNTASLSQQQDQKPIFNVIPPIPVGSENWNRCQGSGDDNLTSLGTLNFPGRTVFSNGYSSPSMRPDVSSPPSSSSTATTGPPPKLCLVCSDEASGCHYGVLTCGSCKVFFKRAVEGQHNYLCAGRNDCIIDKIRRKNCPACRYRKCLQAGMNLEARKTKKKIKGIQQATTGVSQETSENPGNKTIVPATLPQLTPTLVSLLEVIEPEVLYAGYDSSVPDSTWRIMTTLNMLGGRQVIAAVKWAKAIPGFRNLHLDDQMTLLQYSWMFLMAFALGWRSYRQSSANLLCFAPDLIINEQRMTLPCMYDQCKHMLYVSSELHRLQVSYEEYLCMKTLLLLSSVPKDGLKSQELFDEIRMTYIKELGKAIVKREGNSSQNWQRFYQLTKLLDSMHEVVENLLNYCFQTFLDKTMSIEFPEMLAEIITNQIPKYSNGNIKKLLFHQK

For test [3], the target named is Estrogen receptor (Homo sapiens) (UniProt P03372). Kind of test: qHTS assay for small molecule antagonists of estrogen receptor alpha signaling (AID 588513; active = well fitted curve in the direction sought with a large enough effect in the signal ratio, with a control signal flat, not every such curve was filed as active; inconclusive = small, poorly fitted or top-dose-only effect, or effect the other way, or a change in a side signal; inactive = no such curve, though single readings can be large or run the other way; the % refers to the signal ratio; also: potency is read from the fitted curve at half-maximal effect). Conditions: ER-alpha-UAS-bla HEK293, beta-lactamase ratio, antagonist mode; series mostly up to 76.9 µM. The method, boiled down:
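Fluorescence from CCF4 substrate after 2 h at room temperature gave reporter activity; cells had been exposed to compound and 0.5nM 17-beta-estradiol for 18 h at 37 C. Hill-equation fitting yielded IC50 and maximal response.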

The target in test [4] is Glucocorticoid receptor (Homo sapiens) (UniProt P04150). Kind of test: qHTS assay for small molecule antagonists of glucocorticoid receptor signaling (AID 588533; active = well fitted inhibition curve with a large enough effect in the signal ratio, with a control signal flat, not every such curve was filed as active; inconclusive = small, poorly fitted or top-dose-only effect, or effect the other way, or a change in a side signal; the % refers to the signal ratio; also: % is scaled to controls: 0 for no effect and ±100 for the full control effect). Conditions: HeLa MMTV-bla, GRE beta-lactamase ratio, antagonist mode, 18 h; series mostly up to 76.8 µM. The method, boiled down: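 Antagonist-mode qHTS: compound titrations added to GRE-bla HeLa cells, then dexamethasone 2 nM final; 18 h, 37 C. CCF4 FRET fluorescence normalized to dexamethasone and DMSO; IC50 from Hill fit.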

Test [5] can be described thus: qHTS assay for small molecule antagonists of peroxisome proliferator-activated receptor delta signaling (AID 588535).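 Also: cells co-treated with a PPAR-delta agonist as stimulator during compound exposure.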 The note with it: HEK293T PPARd-UAS-bla, beta-lactamase FRET ratio, 18 h; 460 nm channel. The method, boiled down: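 Fluorescence from CCF4-loaded GeneBLAzer PPAR-delta-UAS-bla HEK293T cells (2 hrs RT loading) quantified reporter inhibition after an 18 hr, 37 C compound exposure across a titration.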

Test [6] can be described thus: qHTS for Inhibitors of ATXN expression: Validation (AID 588378; active = well fitted curve in the direction sought with a large enough effect; inconclusive = small, poorly fitted or top-dose-only effect, or another doubt; inactive = no such curve, though single readings can be large; an effect the other way counts as inactive or inconclusive; also: % is scaled to controls: 0 for no effect and ±100 for the full control effect; nearly all actives have a fitted effect of over 75% in size). The note with it: cell-based ATXN2 expression reporter assay, luminescence; series mostly up to 57.1 µM. The method, boiled down:
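Compounds were pinned onto attached HEK293 cells carrying an ATXN2-firefly luciferase construct and incubated 24 hrs at 37 degrees C. Each well then received a fluorescent viability reagent followed by luciferase substrate for end-point luminescence.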

For test [7], the target named is Androgen receptor (Homo sapiens) (UniProt P10275). As to the kind of experiment: qHTS assay for small molecule agonists of androgen receptor signaling (AID 588515; active = well fitted curve in the direction sought with a large enough effect in the signal ratio, with a control signal flat; inconclusive = small, poorly fitted or top-dose-only effect, or effect the other way, or a change in a side signal; inactive = no such curve, though single readings can be large or run the other way; the % refers to the signal ratio; also: % is scaled to controls: 0 for no effect and ±100 for the full control effect). The note with it: AR-UAS-bla HEK293, beta-lactamase ratio, agonist 16 h; stronger effect = higher value. In a few lines:
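Stimulation of an AR-responsive β-lactamase reporter in GripTite HEK293 cells was measured after 16 h compound exposure at 37 °C, via CCF4 fluorescence after 2 h RT. EC50 from Hill fits, normalized to R1881 at 30 nM.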

For test [8] the target is unchanged. Kind of test: qHTS assay for small molecule antagonists of androgen receptor signaling (AID 588516; active = well fitted curve in the direction sought with a large enough effect in the signal ratio, with a control signal flat, not every such curve was filed as active; inconclusive = small, poorly fitted or top-dose-only effect, or effect the other way, or a change in a side signal; inactive = no such curve, though single readings can be large or run the other way; the % refers to the signal ratio; also: potency is read from the fitted curve at half-maximal effect). The note with it: AR-UAS-bla HEK293, beta-lactamase ratio, antagonist mode, 16 h; series mostly up to 76.8 µM. In a few lines:
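Cells were plated and incubated 5 h, compounds added in titration, then R1881 (10 nM final) as agonist. After 16 h at 37 C, CCF4 substrate was loaded for 2 h at room temperature and fluorescence measured.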

In test [9] the target is DNA dC->dU-editing enzyme APOBEC-3G (Homo sapiens) (UniProt Q9HC16). Kind of test: qHTS for inhibitors of Vif-A3G interactions: Validation (AID 588379; active = well fitted curve in the direction sought with a large enough effect; inconclusive = small, poorly fitted or top-dose-only effect, or another doubt; inactive = no such curve, though single readings can be large; an effect the other way counts as inactive or inconclusive; also: 0% is about no effect). The note with it: Vif-A3G protein interaction assay; series mostly up to 46.1 µM. In a few lines:
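Yellow fluorescence (Ex 488, Em 500-530) of Vif-coexpressing HeLa A3G-eYFP cells, scanned by Acumen cytometer, reports blocked A3G degradation. Cells plated at 700/well overnight at 37 deg C before compound addition, then a further overnight compound incubation at 37 deg C.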

The target of test [10] is Bile acid receptor (Homo sapiens) (UniProt Q96RI1). As to the kind of experiment: qHTS assay for small molecule antagonists of farnesoid X receptor signaling (AID 588526). Also: % is scaled to controls: 0 for no effect and ±100 for the full control effect. Conditions: HEK293T FXR-UAS-bla, beta-lactamase ratio, antagonist mode; series mostly up to 76.7 µM. In a few lines: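 Antagonist mode: titrated compounds tested against chenodeoxycholic acid stimulation (normalized to 50 uM CDCA and DMSO) in GeneBLAzer HEK293T cells for 16 h. Beta-lactamase read by CCF4 fluorescence; IC50 from Hill fits.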
Sequence of Bile acid receptor (Homo sapiens) (Q96RI1 whole entry, looked up): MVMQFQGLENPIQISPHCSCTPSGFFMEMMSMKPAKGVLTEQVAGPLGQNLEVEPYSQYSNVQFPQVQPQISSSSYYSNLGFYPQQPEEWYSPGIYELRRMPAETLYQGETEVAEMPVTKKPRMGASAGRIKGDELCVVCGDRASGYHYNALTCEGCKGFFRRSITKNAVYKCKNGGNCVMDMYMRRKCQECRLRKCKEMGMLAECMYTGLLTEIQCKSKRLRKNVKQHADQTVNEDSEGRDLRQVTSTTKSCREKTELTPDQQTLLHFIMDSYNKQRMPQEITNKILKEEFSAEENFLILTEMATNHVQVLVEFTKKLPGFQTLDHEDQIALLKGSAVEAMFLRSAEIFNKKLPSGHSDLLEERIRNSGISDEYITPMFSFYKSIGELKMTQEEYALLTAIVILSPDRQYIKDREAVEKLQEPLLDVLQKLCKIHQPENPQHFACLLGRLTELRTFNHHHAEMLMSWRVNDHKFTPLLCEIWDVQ

Structures are written as SMILES. “And” between values parts separate entries of the source, which are not always exact repeats. Equal entries are not always repeated. The source made the active and inactive calls. Unless noted, calls follow the shape of the full dose curve.

Sequence of DNA dC->dU-editing enzyme APOBEC-3G (Homo sapiens) (Q9HC16 whole entry, looked up): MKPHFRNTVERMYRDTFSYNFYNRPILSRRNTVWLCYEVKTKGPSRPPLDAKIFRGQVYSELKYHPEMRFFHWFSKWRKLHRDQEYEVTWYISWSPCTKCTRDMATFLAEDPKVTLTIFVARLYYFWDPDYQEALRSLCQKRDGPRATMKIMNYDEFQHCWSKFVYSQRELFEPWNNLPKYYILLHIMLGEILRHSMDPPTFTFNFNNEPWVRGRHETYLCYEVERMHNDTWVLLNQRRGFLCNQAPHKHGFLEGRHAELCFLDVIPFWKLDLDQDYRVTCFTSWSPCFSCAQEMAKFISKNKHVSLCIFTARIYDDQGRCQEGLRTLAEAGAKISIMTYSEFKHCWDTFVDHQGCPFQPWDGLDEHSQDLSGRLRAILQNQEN
Sequence of Estrogen receptor (Homo sapiens) (P03372 whole entry, looked up): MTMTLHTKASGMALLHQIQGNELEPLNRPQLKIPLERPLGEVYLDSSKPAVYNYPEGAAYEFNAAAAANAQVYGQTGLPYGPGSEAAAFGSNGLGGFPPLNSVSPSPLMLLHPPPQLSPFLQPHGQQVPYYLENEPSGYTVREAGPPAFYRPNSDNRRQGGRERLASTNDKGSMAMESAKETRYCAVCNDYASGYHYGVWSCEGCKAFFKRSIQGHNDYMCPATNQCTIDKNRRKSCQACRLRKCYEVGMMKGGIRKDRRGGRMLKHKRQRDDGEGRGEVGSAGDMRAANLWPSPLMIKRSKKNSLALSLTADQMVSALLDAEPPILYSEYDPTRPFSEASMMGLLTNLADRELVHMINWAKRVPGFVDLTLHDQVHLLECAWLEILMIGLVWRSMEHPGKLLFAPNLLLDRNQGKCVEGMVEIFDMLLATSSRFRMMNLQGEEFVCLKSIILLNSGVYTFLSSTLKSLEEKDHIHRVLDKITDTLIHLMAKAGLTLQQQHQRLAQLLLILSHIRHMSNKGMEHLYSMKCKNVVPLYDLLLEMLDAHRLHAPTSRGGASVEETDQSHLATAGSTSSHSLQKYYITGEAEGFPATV
Sequence of Androgen receptor (Homo sapiens) (P10275 whole entry, looked up): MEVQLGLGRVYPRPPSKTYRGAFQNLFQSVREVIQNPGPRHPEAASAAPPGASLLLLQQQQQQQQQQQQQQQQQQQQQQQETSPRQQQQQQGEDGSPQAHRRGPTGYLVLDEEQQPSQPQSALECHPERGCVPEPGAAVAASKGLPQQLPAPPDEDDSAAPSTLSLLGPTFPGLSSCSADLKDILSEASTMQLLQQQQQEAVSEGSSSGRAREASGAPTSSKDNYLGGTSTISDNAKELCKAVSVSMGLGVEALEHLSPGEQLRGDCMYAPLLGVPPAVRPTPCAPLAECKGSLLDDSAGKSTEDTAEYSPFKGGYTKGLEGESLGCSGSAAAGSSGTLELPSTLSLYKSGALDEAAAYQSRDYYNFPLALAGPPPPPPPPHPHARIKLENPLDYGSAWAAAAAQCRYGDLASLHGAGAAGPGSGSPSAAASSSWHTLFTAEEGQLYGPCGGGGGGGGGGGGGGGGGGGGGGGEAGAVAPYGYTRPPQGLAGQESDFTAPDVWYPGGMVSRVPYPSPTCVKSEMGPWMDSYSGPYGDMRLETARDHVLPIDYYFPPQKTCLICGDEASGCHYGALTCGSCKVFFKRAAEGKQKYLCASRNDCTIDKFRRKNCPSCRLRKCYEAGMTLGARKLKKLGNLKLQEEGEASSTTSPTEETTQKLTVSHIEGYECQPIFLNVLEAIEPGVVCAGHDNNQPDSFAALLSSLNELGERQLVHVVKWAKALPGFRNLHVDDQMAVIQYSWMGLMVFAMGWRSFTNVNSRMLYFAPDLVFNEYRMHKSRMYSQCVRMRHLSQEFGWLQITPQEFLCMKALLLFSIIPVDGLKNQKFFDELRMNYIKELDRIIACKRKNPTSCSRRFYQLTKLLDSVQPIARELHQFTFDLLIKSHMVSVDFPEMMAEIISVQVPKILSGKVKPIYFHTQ

For `CC(C)(C)CC(C)(C)c1ccc(O)c(-n2nc3ccccc3n2)c1`, the Potency result in test [1] was “inactive”. For the same compound, the activation in [2] was -3.64% (inactive).
With `COc1ccc(C(Cl)=C(c2ccc(OC)cc2)c2ccc(OC)cc2)cc1`, in [3], the Potency is 1.58 µM [inconclusive] (active). The Potency entry in test [1] is “inactive”. In addition, in [2], the activation is 2.85% (inactive). For the same compound, the result in test [4] was inactive. For the same compound, in test [5], the max response came to 23%.
`NC(N)=NCc1cccc(I)c1`: in test [6], the call was inactive.
As to `CCCCCCCCCCCCCCCCO`, the Potency entry in test [3] and in [1] was “inactive” each time. Also, in test [2], the activation was -8.72% (inactive). The outcome in [4] was inactive. In addition, the max response in [5] is -7.5%.
Consider `CN(C)C(=O)Nc1ccc(Cl)c(Cl)c1`, for which the Potency entry in [3], in test [1] and in test [8] was “inactive” throughout. Also, the results for the activation in [7] and in [2] were 0.958% (inactive) and -4.05% (inactive), respectively. The outcome in test [4] was inactive. In addition, in test [5], the max response is 4.49%.
As for `O=c1[nH]c(=O)n([C@H]2C[C@H](O)[C@@H](CO)O2)cc1F`, the outcome in [9] was inactive.
As to `CCOC(=O)[C@H](CCc1ccccc1)N[C@@H](C)C(=O)N1[C@H](C(=O)O)C[C@H]2CCCC[C@@H]21`, in test [6], the call was inactive.
For the compound `O=C(c1ccc(F)cc1)C1CCN(CCn2c(=S)[nH]c3ccccc3c2=O)CC1`, the call in test [9] was inactive.
On the same count and under the same terms, then `CN1CCc2cccc3c2[C@H]1Cc1ccc(O)c(O)c1-3`, with “inactive”.
As for `CN=C(N)NCCC[C@H](N)C(=O)O`, the compound was classed as inactive in test [6] and in [9].
Take `CCOc1ccccc1C(N)=O`: the Potency entry in test [3] and in [1] was “inactive” in each case. Moreover, the activation was -4.07% (inactive) in test [7] and -1.86% (inactive) in test [2]. The result in test [10] and in test [4] was inactive. For the same compound, the max response in test [5] is -16.5%.
With `CC(C)(C)NC[C@H](O)COc1nsnc1N1CCOCC1`, the outcome in test [6] and in [9] was inactive.
Take `CN(C)CCC[C@@]1(c2ccc(F)cc2)OCc2cc(C#N)ccc21`: in test [9], the outcome was inactive.
As for `CCCCOC(=O)CC(CC(=O)OCCCC)(OC(C)=O)C(=O)OCCCC`, the result in test [10] and in test [4] was inactive. The max response in [5] amounted to 0.806%.
For `COc1cc([C@H]2Oc3cc([C@H]4Oc5cc(O)cc(O)c5C(=O)[C@@H]4O)ccc3O[C@@H]2CO)ccc1O`, the Potency result in test [3] is “inactive”. Moreover, the outcome in [10] was inactive. The activation in test [2] was -3.21% (inactive).
On to `Oc1c(Cl)cc(Cl)c(Cl)c1Cc1c(O)c(Cl)cc(Cl)c1Cl`, for which, in test [2], the activation was -7.2% (inactive) and -4.02% (inactive).
`CCCCCCCCOc1ccc(C(=O)c2ccccc2)c(O)c1`: the Potency result in test [1] was “inactive”. For the same compound, the max response in test [5] amounted to 16.2%.
Turning to `C/C=C/c1ccc(O)c(OC)c1`, the Potency entry in [3] and in [1] was “inactive” each time. The max response in test [5] is 10.7% and 20%.
Consider `Cl/C(=C\n1cncn1)c1ccc(Cl)cc1Cl`, for which the outcome in [9] was inactive.
`NC(=O)c1ccccc1O`: the Potency result in [3] and in test [1] was “inactive” throughout. Besides, the activation in [2] was 9.52% (inactive). The outcome in test [4] was inactive. For the same compound, the max response in test [5] turned out to be 7.67%.
For `CCCN(CCC)S(=O)(=O)c1ccc(C(=O)O)cc1`, the activation is -5.06% (inactive) and 5.71% (inactive) in test [7]; 0.219% (inactive) and 1.81% (inactive) in test [2]. Also, in test [8], the Potency result was “inactive”. Moreover, the result in [10] and in [4] was inactive. For the same compound, the max response in test [5] is 32.2% and 48.9%.
On to `CCCCCCCCCCCCCC(=O)OC(C)C`, for which the Potency result in test [3] and in test [8] was “inactive” throughout. Further, the activation in [2] is 5.08% (inactive). In [4], the outcome was inactive.
For `C#C[C@]1(O)CC[C@H]2[C@@H]3CCC4=Cc5oncc5C[C@]4(C)[C@H]3CC[C@@]21C`, the Potency in test [1] is 3.16 µM (active). In test [2], the activation was -5.91% (inactive).
In the case of `COc1ccc(C(=O)c2ccccc2)c(O)c1`, in test [3], the Potency result was “inactive”. The activation is 0.242% (inactive) and -6.84% (inactive) in [7]; 4.95% (inactive) and -5.72% (inactive) in [2]. The outcome in test [10] and in test [4] was inactive. Also, the max response in test [5] was -3.7% and 9.95%.
Consider `Oc1ccc(Cl)cc1Cc1cc(Cl)ccc1O`, for which the Potency entry in test [1] is “inactive”. Also, the activation in test [2] was -2.26% (inactive) and 2.38% (inactive).
In the case of `CCCCCCCC/C=C\CCCCCCCCN`, the Potency entry in test [3] and in [1] was “inactive” each time. Moreover, the max response in [5] was -29.2%.
For the compound `CCCCC(CC)COC(=O)c1ccc(N(C)C)cc1` (stereo not drawn), the Potency entry in [3] and in [1] was “inactive” each time. Moreover, the result in test [10] and in [4] was inactive. The activation in test [2] was -4.68% (inactive). Besides, the max response in test [5] was 0.453% and -4.75%.
As for `CO[C@]12C[C@@H](COC(=O)c3cncc(Br)c3)CN(C)[C@@H]1Cc1cn(C)c3cccc2c13`, the compound was classed as inactive in test [9].
As for `CCCCCCCCCCCCCCCC(=O)O`, the outcome in [4] was inactive.
Take `Cc1ncc(CO)c(C=O)c1O`: the compound was classed as inactive in test [9].
For `OC[C@H]1O[C@@H]2O[C@H]3[C@H](O)[C@@H](O)[C@@H](O[C@H]4[C@H](O)[C@@H](O)[C@@H](O[C@H]5[C@H](O)[C@@H](O)[C@@H](O[C@H]6[C@H](O)[C@@H](O)[C@@H](O[C@H]7[C@H](O)[C@@H](O)[C@@H](O[C@H]8[C@H](O)[C@@H](O)[C@@H](O[C@H]1[C@H](O)[C@H]2O)O[C@@H]8CO)O[C@@H]7CO)O[C@@H]6CO)O[C@@H]5CO)O[C@@H]4CO)O[C@@H]3CO`, the activation in test [2] is -6.02% (inactive).
`CCOc1ccc(NC(C)=O)cc1`: the Potency result in test [3], in [1] and in test [8] was “inactive” in each case. Further, the activation is 13.2% (inactive) and 14.9% (inactive) in [7]; 0.725% (inactive) in [2]. Also, the outcome in test [10] and in test [4] was inactive.
For the compound `NCCNc1cccc2ccccc12`, the activation in test [7] was 6.42% (inactive); in test [2], 3.88% (inactive) and -4.01% (inactive). Moreover, the Potency in test [8] is 39.8 µM (active). For the same compound, the result in test [4] was inactive. Besides, the max response in [5] worked out at 22%.
For `C=C[C@@]1(C)CC(=O)[C@]2(O)[C@@]3(C)[C@@H](O)CCC(C)(C)[C@@H]3[C@H](O)[C@H](OC(C)=O)[C@@]2(C)O1`, in [2], the activation is 3.9% (inactive). In addition, the outcome in test [4] was inactive.
In the case of `COc1ccccc1N1CCN(CCCCNC(=O)c2ccc(-c3ccc(C(C)=O)cc3)cc2)CC1`, the compound was classed as inactive in test [9].
On the same count and under the same terms, then `CNCCCCOc1ccccc1Cc1ccccc1`, with “inactive”.
Regarding `O=C(O)c1ccc(S(=O)(=O)N(Cl)Cl)cc1`, the Potency entry in [3] and in test [1] was “inactive” in each case. The result in test [10] and in test [4] was inactive.
On to `CN1CCC[C@@H]1CCO[C@](C)(c1ccccc1)c1ccc(Cl)cc1`, for which the compound was called inactive in test [9].
